Inconclusive results are not listed. Active and inactive are the calls of the source. Calls come from the whole dose curve; as a rule, active = well fitted curve in the direction sought with a large enough effect; inconclusive = small, poorly fitted or top-dose-only effect, or another doubt; inactive = no such curve, though single readings can be large; an effect the other way counts as inactive or inconclusive. Where a SMILES comes first, the peptide text is derived from it. [ ]: non-standard residue; d: D form. pGlu = O=C1CC[C@@H](C(=O)O)N1
Key:
[1] = qHTS to identify inhibitors of the type 1 interferon - major histocompatibility complex class I in skeletal muscle: primary screen against the NCATS Pharmaceutical Collection (AID 1347407);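 note: luminescence of HiBiT knocked into endogenous HLA-B as interferon-induced MHC class I level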
In short: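 Compounds […] were added to CRISPR-engineered HLA-B-HiBiT C25cl48 human myoblasts with 4.0 ng/ml IFN-beta. After 24 hrs at 37 C, cells were lysed and HiBiT luminescence measured.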

[2] = target: Protein phosphatase 1D (Homo sapiens) (UniProt O15297); test: RapidFire Mass Spectrometry qHTS Assay for Modulators of WT P53-Induced Phosphatase 1 (WIP1) (AID 1347424);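 note: amount of dephosphorylated VEPPL-S-QETFS peptide product formed by WIP1; series mostly up to about 63 µM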
In short: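 10 nM WIP1 preincubated with compounds 1 hr at room temperature in pH 7.5 Tris buffer with 30 mM MgCl2, 1 mM TCEP; 2 uM VEPPL-pS-QETFS phosphopeptide for 5 min, formic acid quench; dephosphorylated product quantified by RapidFire MS against labelled standard.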

[3] = target: Protein phosphatase 1D (Homo sapiens) (UniProt O15297); test: Rhodamine-PBP qHTS Assay for Modulators of WT P53-Induced Phosphatase 1 (WIP1) (AID 1347425)
In short: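 The read-out is the change in Rhodamine-PBP fluorescence (f1 - f0, ex 525/em 598 nm) as Pi is released, read each minute for 11 min. Final reaction: 5 nM WIP1, 10 uM phosphopeptide VEPPL-pS-QETFS, 10 uM Rh-PBP, 50 mM Tris-HCl pH 7.5, 30 mM MgCl2. Compound was preincubated with enzyme for 1 hour at room temperature.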

[4] = Primary qHTS for inhibitors of La Crosse Virus (LACV) - induced cell death in SH-SY5Y cells (AID 1508616);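 note: top concentration of the series differs between compounds; higher means more rescue of cells from virus-induced death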
In short: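 Luminescent ATP readout (ATPLite 1step, 5 min room temperature) measured rescue from LACV-induced death after 6 days of infection at 0.01 MOI; normalized to infected DMSO wells and uninfected DMSO wells.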

[5] = target: Calcium and integrin-binding protein 1 (Homo sapiens) (UniProt Q99828); test: Primary qHTS for Identification of Calcium Integrin Binding Protein 1 (CIB1) Competitor (AID 1508620);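 note: GST tagged CIB1 binding a fluorescein labelled alphaIIb integrin peptide tracer; top concentration of the series differs between compounds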
In short: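 Fluorescence polarization competition: GST-tagged CIB1 (1 uM final) preincubated with compound 15 min at room temperature, then FITC-labelled alphaIIb peptide (100 nM final) added. After 15 min at room temperature, polarization read at Ex 480/Em 540.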

Measured: Potency

Chain of Calcium and integrin-binding protein 1 (Homo sapiens) (Q99828 whole entry, looked up): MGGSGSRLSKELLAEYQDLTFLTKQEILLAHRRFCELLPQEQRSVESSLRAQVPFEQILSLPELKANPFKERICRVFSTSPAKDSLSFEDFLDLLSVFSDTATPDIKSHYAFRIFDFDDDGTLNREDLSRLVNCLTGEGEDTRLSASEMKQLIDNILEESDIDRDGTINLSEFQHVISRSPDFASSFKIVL
Chain of Protein phosphatase 1D (Homo sapiens) (O15297 whole entry, looked up): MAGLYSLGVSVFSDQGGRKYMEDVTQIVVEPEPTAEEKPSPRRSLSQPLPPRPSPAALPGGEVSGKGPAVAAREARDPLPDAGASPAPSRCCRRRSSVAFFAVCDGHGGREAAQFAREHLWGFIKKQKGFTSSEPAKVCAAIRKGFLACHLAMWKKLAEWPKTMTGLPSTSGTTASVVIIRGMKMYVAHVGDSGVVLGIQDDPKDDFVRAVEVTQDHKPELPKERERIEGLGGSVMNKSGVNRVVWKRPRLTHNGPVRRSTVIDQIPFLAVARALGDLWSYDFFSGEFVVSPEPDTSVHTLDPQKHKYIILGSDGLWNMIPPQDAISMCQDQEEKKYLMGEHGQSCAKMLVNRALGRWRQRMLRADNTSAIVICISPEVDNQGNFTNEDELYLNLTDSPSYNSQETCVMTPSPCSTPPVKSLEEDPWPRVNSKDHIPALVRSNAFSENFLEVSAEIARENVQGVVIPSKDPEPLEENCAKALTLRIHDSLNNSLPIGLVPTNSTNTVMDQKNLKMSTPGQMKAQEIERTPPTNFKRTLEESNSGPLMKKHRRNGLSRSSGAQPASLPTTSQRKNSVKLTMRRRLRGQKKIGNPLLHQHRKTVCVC

CCC(=O)O[C@]1(C(=O)COC)[C@@H](C)C[C@H]2[C@@H]3CCC4=CC(=O)C=C[C@]4(C)C3(F)[C@@H](O)C[C@@]21C (stereo not given in full)
inactive: [1] | [2] | [3] | [4] | [5]

Nc1ccc(C(=O)N2CC3CC(CN(Cc4ccccc4)C3)C2)cc1
inactive: [1] | [2] | [3] | [4] | [5]

Cc1nc([N+](=O)[O-])cn1-c1ccc([N+](=O)[O-])cc1
inactive: [1] | [2] | [3] | [4] | [5]

CCCC(=O)Nc1ccc(O)c(C(C)=O)c1
inactive: [1] | [2] | [3] | [4] | [5]

CN1C(CSCC(F)(F)F)Nc2cc(Cl)c(S(N)(=O)=O)cc2S1(=O)=O (stereo not given)
inactive: [1] | [2] | [3] | [4] | [5]

O=C1Nc2cc(Cl)ccc2Oc2ccccc21
inactive: [1] | [2] | [3] | [4] | [5]

c1ccc2occc2c1
inactive: [1] | [2] | [3] | [4] | [5]

CC(=O)Nc1c(I)c(NC(C)=O)c(I)c(C(=O)O)c1I
inactive: [1] | [2] | [3] | [4] | [5]

CC(C)C(=O)Nc1cccc(C2CN3CCSC3=N2)c1 (stereo not given)
inactive: [1] | [2] | [3] | [4] | [5]

CCC[C@H](N[C@@H](C)C(=O)N1[C@H](C(=O)O)C[C@@H]2CCCC[C@@H]21)C(=O)OCC
inactive: [1] | [2] | [3] | [4] | [5]

COc1cc(C=O)ccc1O
inactive: [1] | [2] | [3] | [4] | [5]

NC(=O)NS(=O)(=O)c1ccc(Cl)cc1
inactive: [1] | [2] | [3] | [4] | [5]

CN1C(=O)CC(C)(c2ccccc2)C1=O (stereo not given)
inactive: [1] | [2] | [3] | [4] | [5]

CN1CCN(N)CC1
inactive: [1] | [2] | [3] | [4] | [5]

CCNC(=O)[C@@H]1CCCN1C(=O)[C@H](CCCN=C(N)N)NC(=O)[C@H](CC(C)C)NC(=O)CNC(=O)[C@H](Cc1ccc(O)cc1)NC(=O)[C@H](CO)NC(=O)[C@H](Cc1c[nH]c2ccccc12)NC(=O)[C@H](Cc1cnc[nH]1)NC(=O)[C@@H]1CCC(=O)N1 ([pGlu]HWSYGLRP-NHEt)
inactive: [1] | [2] | [3] | [4] | [5]

O=C(CCOCCOCCOCCOCCC(=O)Nc1c(I)cc(I)c(C(=O)O)c1I)Nc1c(I)cc(I)c(C(=O)O)c1I
inactive: [1] | [2] | [3] | [4] | [5]

CCOC(=O)[C@H](CCc1ccccc1)N[C@@H](C)C(=O)N(CC(=O)O)C1Cc2ccccc2C1
inactive: [1] | [2] | [3] | [4] | [5]

OC1(c2ccc(Cl)cc2)CCNCC1
inactive: [1] | [2] | [3] | [4] | [5]

O=C(C1CCCCC1)N1CC(=O)N2CCCc3ccccc3C2C1 (stereo not given)
inactive: [1] | [2] | [3] | [4] | [5]

CCOC(=O)CN1CCCC1=O
inactive: [1] | [2] | [3] | [4] | [5]

Nc1c(I)cc(I)c(C(=O)N(CCC(=O)O)c2ccccc2)c1I
inactive: [1] | [2] | [3] | [4] | [5]

Nc1ccc(C(=O)OCC(O)CO)cc1 (stereo not given)
inactive: [1] | [2] | [3] | [4] | [5]

O=C(O)Cn1cnnn1
inactive: [1] | [2] | [3] | [4] | [5]

N#CSCC(=O)O
inactive: [1] | [2] | [3] | [4] | [5]

COc1ccc([C@@H]2Sc3ccccc3NC(=O)[C@@H]2O)cc1
inactive: [1] | [2] | [3] | [4] | [5]

CCOC(=O)NNc1ccc(N(CC)CC(C)O)nn1 (stereo not given)
inactive: [1] | [2] | [3] | [4] | [5]

Cc1ccccc1N1CCN(CCc2nnc3n2CCCC3)CC1
inactive: [1] | [2] | [3] | [4] | [5]

CNC(=O)c1c(I)c(NC(C)=O)c(I)c(C(=O)O)c1I
inactive: [1] | [2] | [3] | [4] | [5]

Cc1ccc(O)cc1
inactive: [1] | [2] | [3] | [4] | [5]

O=C(O)c1ccc(OCCN2CCCCC2)cc1
inactive: [1] | [2] | [3] | [4] | [5]

CCOc1ccc(NS(=O)(=O)c2ccc(N)cc2)nn1
inactive: [1] | [2] | [3] | [4] | [5]

Reference: PubChem BioAssay (NCATS)
